# Test results: PubChem BioAssay (NCI)
# Compounds without any hit were thinned out: in the full panel of roughly 83,000, 20% have a hit.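 Method: cells in 96-well plates; compound added at one concentration; 48 h incubation; percent growth measured; values under 10 scored active.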 A number with no mark means an inactive call. Activity calls are given as the source filed them.
# System: NCI-H23 lung
# Assay: NCI-60 one-dose screen, 48 h (100 = growth as untreated, 0 = no growth, -100 = all killed)
# Details: 10 µM unless noted
row,Structure (SMILES),growth
1,Cc1ccc(Cl)cc1NC(=O)c1cc2ccccc2cc1O,-30.4% (active)
2,CC1SC(c2ccc(OCc3ccccc3)cc2)N(NC(=O)C(O)(c2ccccc2)c2ccccc2)C1=O (stereo not drawn),61%
3,O=c1cc(C2NNC(=S)N2)c2ccc3ccccc3c2o1 (stereo not drawn),91.6%
4,Cc1ccc(Nc2nc(N)nc(CSCC(=O)NN)n2)cc1,98.8%
5,O=[N+]([O-])c1ccc(OCCO)cc1,99.6%
6,O=C(CSc1nnc(-c2ccc(NC(=O)c3cccnc3)cc2)o1)N[C@@H](Cc1ccc(O)cc1)C(=O)O,108%
7,O=C(/C=C/c1ccco1)c1ccc(Nc2nc(Nc3ccc(F)cc3)nc(Nc3ccc(Cl)cc3)n2)cc1,59.5%
8,CCOC(=O)c1c(-c2ccc(Cl)cc2)c(C#N)c(=O)n(-c2ccccc2CC)c1N,76.9%
9,COC(=O)[C@]12CC[C@@H](C)[C@H](C)[C@@H]1C1=CC[C@@H]3[C@@]4(C)C(C=O)=C[C@@](C)(COC(C)=O)C4=CC[C@@]3(C)[C@]1(C)CC2,7.56% (active)
10,C[C@]12CC[C@@H]3c4cc(OC(F)F)c(O)cc4CC[C@H]3[C@@H]1CC[C@@H]2OS(N)(=O)=O,3.46% (active)
11,NCCCNc1nc2ccccc2c2c(=O)c3cccc(Cl)c3sc12,44.7%
12,O=C(N=c1oc2ccccc2cc1-c1cc2ccccc2[nH]1)c1ccc(Cl)cc1,29.4%
13,CSc1n(Cc2ccc3ccccc3c2)c(C)c[n+]1Cc1ccc2ccccc2c1,-50.8% (active)
14,COC(=O)CCC1=C(C)C2=NC1=CC1=NC(=CC3=NC(=Cc4[nH]c(/c(=C(/C)O)c4C)=C2)C(C(C)=O)=C3C)C(C)=C1CCC(=O)OC,99.8%
15,COc1ccc(Nc2nnc(SCc3ccccc3F)s2)cc1,95.7%
16,O=C(N/N=C/C=C/c1ccc([N+](=O)[O-])o1)c1cc2ccccc2cc1O,-54.6% (active)
17,OC(COc1ccccc1Cl)COc1ccccc1Cl,94.1%
18,c1ccc(-c2nc([P+](c3ccccc3)(c3ccccc3)c3ccccc3)c(N3CCOCC3)o2)cc1,2.61% (active)
19,O=C1CCc2c(sc3[nH]c(=S)n(-c4ccc(OC(F)(F)F)cc4)c(=O)c23)C1,14.1%

row,Structure (SMILES),growth
1,O=C(Nc1ccc(Cl)cc1)Nc1ccc(Cl)c(C(F)(F)F)c1,-15.5% (active)
2,COc1ccc(C2CC(c3cccc(OC)c3)=NN2C(=O)c2cc(OC)c(OC)c(OC)c2)cc1 (stereo not drawn),30.6%
3,CCOC(=O)C/C(C)=N\NC(=O)c1ccncc1,101%
4,COc1ccc2oc3c(C)c4c(c(C)c3c2c1)C(=O)N(Cc1ccccc1)C4=O,93.3%
5,CC(C)=C[C@@H]1c2c(c3ccccc3n(C)c2=O)O[C@H]2c3c(c4ccccc4n(C)c3=O)OC(C)(C)[C@@H]12,99.6%
6,Cc1ccc(NCCN(C)C)c2c(=O)c3ccccc3sc12,40.5%
7,C=C1C(=O)O[C@H]2[C@H]1CC/C(COC(=O)C(=O)c1c[nH]c3ccccc13)=C\CC[C@@]1(C)O[C@@H]21,-42.8% (active)
8,Oc1ccc(CN2CCC(N3CCOCC3)CC2)c2cccnc12,15.2%
9,O=C1CCC2=C3C4CCCCC4C(=O)C4CCCC(OC2C1)C34 (stereo not drawn),-12.9% (active)
10,Cc1cc(=O)[nH]c(N=Nc2c(O)[nH]c3ccccc23)n1,100%
11,COc1cc(/C=C/C(=O)N2CCN(C(=O)c3cc(OC)c(OC)c(OC)c3)CC2)ccc1OCCCN1C(=O)c2cccc3cccc(c23)C1=O,106%
12,Cc1ccc(S(=O)(=O)N/N=C\c2cc(Cl)ccc2O)cc1,96.8%
13,COc1cc(OC)cc(C2CC(=O)Nc3c2c(C)nn3-c2nc3ccccc3[nH]2)c1 (stereo not drawn),5.52% (active)
14,Cc1ccc(S(=O)(=O)n2cc(CNc3ccc(N4CCOCC4=O)cc3)c3ccccc32)cc1,87.8%
15,CC1O[C@@H](OC2[C@H](OC(=O)/C=C/c3ccc(O)c(O)c3)C(COC3O[C@H](C)C(O)C(O)[C@@H]3O)O[C@@H](OCCc3ccc(O)c(O)c3)[C@H]2O)[C@@H](O)C(O)[C@H]1O (stereo partly drawn),101%
16,CS(=O)c1cccc(-c2ccc3nc(N)n(-c4ccc(C(F)(F)F)cc4)c(=O)c3c2)c1 (stereo not drawn),102%
17,CCOc1ccccc1-n1c(CN2CCN(C(=O)COc3ccc(CNCCCCCCN4C5CCCC4CC(OC(=O)Nc4cc(C)ccc4OC)C5)cc3)CC2)nc2ccccc2c1=O (stereo not drawn),-82.6% (active)
18,O=C(O)CN1C(=O)CCC1=O,104%
19,Cc1cccc(NC(=O)CSc2nc3ccccc3[nH]2)c1,94.6%
